Test results reported in PubChem BioAssay (Tox21).
Where “and” joins values, the source holds several entries; their conditions need not be identical. Equal values may be shown once. Inconclusive results are not listed. The source holds several records for some structures; these can differ, active in one and inactive in another. Calls of active or inactive are those of the source. Calls follow the shape of the dose curve; as a rule, active = well fitted curve in the direction sought with a large enough effect in the repeat runs; inconclusive = weak or mixed curves; inactive = no such curve, though single readings can be large; an effect the other way counts as inactive or inconclusive.

How the values were obtained:
[1] = qHTS RealTime-Glo MT Cell Viability Assay in HepG2 cells - 40 hour (AID 1224870); also: nearly all actives have a fitted effect of over 50% in size; also: potency is read from the fitted curve at half-maximal effect
Summary of the method: (§1)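 HepG2 cells mixed with RealTime-Glo MT reagents (NanoLuc plus cell-permeant prosubstrate) were seeded at 600 cells/well, incubated 5 h at 37 C/5% CO2, then pinned with compounds in DMSO; nonlytic luminescence tracked viability during 40 h treatment.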

[2] = A CellTox Green Cytotoxicity Assay to monitor cytotoxicity in HEK293 cells - 40 hour (AID 1224871); also: nearly all actives have a fitted effect of over 45% in size; also: potency is read from the fitted curve at half-maximal effect
Summary of the method: (§2)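 Fluorescence intensity, read at 0, 8, 16, 24, 32 and 40 h of compound treatment, reflected dye binding to DNA of dead HEK293 cells; compounds (23 nL, DMSO) were added 5 h after plating cells with reagent.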

[3] = qHTS RealTime-Glo MT Cell Viability Assay in HEK293 cells - 16 hour (AID 1224872); also: nearly all actives have a fitted effect of over 50% in size; also: potency is read from the fitted curve at half-maximal effect
Summary of the method: (§3)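 Viability tracked continuously by luminescence as live cells reduce a prosubstrate for NanoLuc; HEK293 cells preincubated 5 h, compound-treated at 37 C, and read at 0, 8, 16, 24, 32 and 40 h.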

[4] = qHTS RealTime-Glo MT Cell Viability Assay in HepG2 cells - 8 hour (AID 1224873); also: nearly all actives have a fitted effect of over 55% in size; also: potency is read from the fitted curve at half-maximal effect
Summary of the method: as §1

[5] = qHTS RealTime-Glo MT Cell Viability Assay in HEK293 cells - 40 hour (AID 1224874); conditions: RealTime-Glo luminescence; max response: stronger effect = lower value; also: nearly all actives have a fitted effect of over 50% in size; also: potency is read from the fitted curve at half-maximal effect
Summary of the method: (§4)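 Viable HEK293 cells reduce a cell-permeant prosubstrate; the product diffuses out and is consumed by NanoLuc in the medium to give light. Compounds went in after a 5 h incubation and plates were read over the treatment course.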

[6] = A CellTox Green Cytotoxicity Assay to monitor cytotoxicity in HepG2 cells - 16 hour (AID 1224876); also: nearly all actives have a fitted effect of over 45% in size; also: potency is read from the fitted curve at half-maximal effect
Summary of the method: (§5)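 Using 1536-well format, dye-containing HepG2 suspension was seeded, allowed 5 h at 37 C/5% CO2, dosed by pintool with compounds, positive and negative controls, and imaged for fluorescence across 40 h.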

[7] = qHTS RealTime-Glo MT Cell Viability Assay in HepG2 cells - 32 hour (AID 1224877); also: nearly all actives have a fitted effect of over 55% in size; also: potency is read from the fitted curve at half-maximal effect
Summary of the method: (§6)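 Viability was tracked continuously by NanoLuc luminescence from prosubstrate reduced by living HepG2 cells, at successive time points over 40 h of compound exposure. Cells with reagent were preincubated 5 h at 37 °C before compound addition.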

[8] = A CellTox Green Cytotoxicity Assay to monitor cytotoxicity in HepG2 cells - 24 hour (AID 1224878); also: nearly all actives have a fitted effect of over 45% in size; also: potency is read from the fitted curve at half-maximal effect
Summary of the method: as §5

[9] = A CellTox Green Cytotoxicity Assay to monitor cytotoxicity in HepG2 cells - 40 hour (AID 1224879); also: nearly all actives have a fitted effect of over 40% in size; also: potency is read from the fitted curve at half-maximal effect
Summary of the method: as §5

[10] = qHTS RealTime-Glo MT Cell Viability Assay in HEK293 cells - 0 hour (AID 1224880); also: top concentration of the series differs between compounds; nearly all actives have a fitted effect of over 45% in size
Summary of the method: as §4

[11] = A CellTox Green Cytotoxicity Assay to monitor cytotoxicity in HEK293 cells - 32 hour (AID 1224881); also: nearly all actives have a fitted effect of over 40% in size; also: potency is read from the fitted curve at half-maximal effect
Summary of the method: as §2

[12] = A CellTox Green Cytotoxicity Assay to monitor cytotoxicity in HepG2 cells - 0 hour (AID 1224882); also: nearly all actives have a fitted effect of over 35% in size
Summary of the method: as §5

[13] = A CellTox Green Cytotoxicity Assay to monitor cytotoxicity in HepG2 cells - 32 hour (AID 1224883); also: nearly all actives have a fitted effect of over 50% in size; also: potency is read from the fitted curve at half-maximal effect
Summary of the method: as §5

[14] = A CellTox Green Cytotoxicity Assay to monitor cytotoxicity in HEK293 cells - 8 hour (AID 1224884); also: nearly all actives have a fitted effect of over 35% in size
Summary of the method: as §2

[15] = qHTS RealTime-Glo MT Cell Viability Assay in HepG2 cells - 16 hour (AID 1224885); also: nearly all actives have a fitted effect of over 50% in size; also: potency is read from the fitted curve at half-maximal effect
Summary of the method: as §6

[16] = qHTS RealTime-Glo MT Cell Viability Assay in HEK293 cells - 24 hour (AID 1224886); also: nearly all actives have a fitted effect of over 50% in size; also: potency is read from the fitted curve at half-maximal effect
Summary of the method: as §3

[17] = qHTS RealTime-Glo MT Cell Viability Assay in HEK293 cells - 8 hour (AID 1224887); also: nearly all actives have a fitted effect of over 50% in size; also: potency is read from the fitted curve at half-maximal effect
Summary of the method: as §4

[18] = A CellTox Green Cytotoxicity Assay to monitor cytotoxicity in HEK293 cells - 16 hour (AID 1224888); also: nearly all actives have a fitted effect of over 35% in size; also: potency is read from the fitted curve at half-maximal effect
Summary of the method: as §2

[19] = qHTS RealTime-Glo MT Cell Viability Assay in HepG2 cells - 0 hour (AID 1224889); also: nearly all actives have a fitted effect of over 50% in size
Summary of the method: as §6

[20] = A CellTox Green Cytotoxicity Assay to monitor cytotoxicity in HEK293 cells - 24 hour (AID 1224875)
Summary of the method: as §2
% is scaled to controls: 0 for no effect and ±100 for the full control effect.

CC(=O)Nc1c(I)cc(I)c(C(=O)O)c1I
inactive: Potency [1] | Potency [2] | Potency [3] | Potency [4] | max response [5] 7.77% | Potency [6] | Potency [7] | Potency [8] | Potency [9] | Potency [10] | Potency [11] | Potency [12] | Potency [13] | Potency [14] | Potency [15] | Potency [16] | Potency [17] | Potency [18] | Potency [19]

OC[C@]1(O)OC[C@@H](O)[C@H](O)[C@@H]1O
inactive: Potency [1] | Potency [2] | Potency [3] | Potency [4] | max response [5] 0.06% and 3.11% | Potency [20] | Potency [6] | Potency [7] | Potency [8] | Potency [9] | Potency [10] | Potency [11] | Potency [13] | Potency [14] | Potency [15] | Potency [16] | Potency [17] | Potency [19]

CC(C(=O)O)c1ccc(CC2CCCC2=O)cc1 (stereo unspecified)
inactive: Potency [1] | Potency [2] | Potency [3] | Potency [4] | max response [5] -1.24% | Potency [20] | Potency [6] | Potency [7] | Potency [8] | Potency [9] | Potency [10] | Potency [11] | Potency [13] | Potency [14] | Potency [15] | Potency [16] | Potency [17] | Potency [18] | Potency [19]

CCC=O
inactive: Potency [1] | Potency [2] | Potency [3] | Potency [4] | max response [5] 5.02% | Potency [6] | Potency [7] | Potency [8] | Potency [9] | Potency [10] | Potency [11] | Potency [12] | Potency [13] | Potency [14] | Potency [15] | Potency [16] | Potency [17] | Potency [18] | Potency [19]

COCCCOCCCOC
inactive: Potency [1] | Potency [2] | Potency [3] | Potency [4] | max response [5] 6.62% | Potency [20] | Potency [6] | Potency [7] | Potency [10] | Potency [11] | Potency [14] | Potency [15] | Potency [16] | Potency [18] | Potency [19]

CN1CCN(c2cc3c(cc2F)c(=O)c(C(=O)O)cn3-c2ccc(F)cc2)CC1
inactive: Potency [2] | Potency [3] | Potency [4] | max response [5] -0.934% | Potency [20] | Potency [6] | Potency [7] | Potency [8] | Potency [9] | Potency [10] | Potency [11] | Potency [12] | Potency [13] | Potency [14] | Potency [15] | Potency [16] | Potency [17] | Potency [18] | Potency [19]

CO[C@]12C[C@@H](COC(=O)c3cncc(Br)c3)CN(C)[C@@H]1Cc1cn(C)c3cccc2c13
inactive: Potency [1] | Potency [2] | Potency [4] | max response [5] -5.48% | Potency [20] | Potency [7] | Potency [10] | Potency [11] | Potency [14] | Potency [15] | Potency [16]
active: Potency [6] 23.9 µM | Potency [8] 23.9 µM | Potency [9] 23.9 µM | Potency [13] 23.9 µM

OC(CCN1CCCCC1)(c1ccccc1)C1CC2C=CC1C2 (stereo unspecified)
inactive: Potency [1] | Potency [3] | Potency [4] | max response [5] -10.3% | Potency [20] | Potency [6] | Potency [7] | Potency [8] | Potency [9] | Potency [10] | Potency [11] | Potency [12] | Potency [13] | Potency [14] | Potency [15] | Potency [16] | Potency [17] | Potency [19]

CCN(CC)CCNC(=O)c1cc(S(C)(=O)=O)ccc1OC
inactive: Potency [1] | Potency [3] | Potency [4] | max response [5] 3.02% | Potency [6] | Potency [7] | Potency [8] | Potency [9] | Potency [10] | Potency [12] | Potency [13] | Potency [15] | Potency [16] | Potency [17] | Potency [19]

CC(C)(C)c1ccc(O)c(O)c1
inactive: Potency [1] | Potency [6] | Potency [8] | Potency [9] | Potency [10] | Potency [12] | Potency [13] | Potency [14] | Potency [18] | Potency [19]
active: Potency [2] 38.9 µM | Potency [3] 25.4 µM and 13.8 µM | Potency [4] 34.7 µM | Potency [5] 20.2 µM and 36 µM | Potency [16] 22.6 µM and 13.8 µM | Potency [17] 40.2 µM and 45.3 µM

CN(C)CCCN1c2ccccc2CCc2ccc(Cl)cc21
active: Potency [1] 43.6 µM | Potency [2] 49 µM and 26.8 µM | Potency [3] 43.6 µM | Potency [5] 34.7 µM and 21.3 µM | Potency [6] 54.9 µM and 21.3 µM | Potency [7] 49 µM and 23.9 µM | Potency [8] 38.9 µM and 23.9 µM | Potency [9] 34.7 µM and 23.9 µM | Potency [11] 49 µM and 26.8 µM | Potency [13] 34.7 µM and 23.9 µM | Potency [15] 49 µM | Potency [16] 38.9 µM and 21.3 µM | Potency [18] 54.9 µM and 23.9 µM
inactive: Potency [12]
43.6 µM (active) and inactive: Potency [17]

CCCCCOC(=O)CCCCC
inactive: Potency [2] | Potency [3] | Potency [4] | max response [5] 7.06% | Potency [20] | Potency [6] | Potency [7] | Potency [8] | Potency [9] | Potency [10] | Potency [11] | Potency [12] | Potency [13] | Potency [14] | Potency [15] | Potency [16] | Potency [17] | Potency [18] | Potency [19]

COC(=O)[C@@H](N)Cc1ccc(O)c(O)c1
inactive: Potency [1] | Potency [2] | Potency [3] | Potency [4] | max response [5] 2.16% | Potency [6] | Potency [7] | Potency [8] | Potency [9] | Potency [10] | Potency [11] | Potency [12] | Potency [13] | Potency [14] | Potency [15] | Potency [16] | Potency [17] | Potency [18] | Potency [19]
